From PubChem
Most compounds without a hit are left out; they make up all but 5.8% or so of the library.
TRPV1 PAM: potentiators of human vanilloid receptor 1 (TRPV1); Q8NER1; TRPV1-expressing cells, Fluo-8 calcium influx, capsaicin EC20 potentiation; potentiation, % at 8.33 µM; 0.02% of 320,000 active; AID 540277; in the data active = potentiation above about 80%; inconclusive = between about 30% and that limit; note: 0% is about no effect
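TRPV1-expressing cells were cultured overnight at 35.5C and loaded with Fluo-8 calcium dye for 40 to 90 min at room temperature. After a 10 s baseline, compound was added and calcium influx was read kinetically for 3 min (ex 480/em 520 nm).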
uPA generation: cell surface uPA generation inhibition | cell surface uPA generation assay, qHTS | Potency, µM (top dose mostly 38.3 µM), without a hit: top-dose activity change, negative = inhibition, usual class: inhibitors | 0.31% of 330,000 active; active = well fitted inhibition curve with a large enough effect; inconclusive = small, poorly fitted or top-dose-only effect; inactive = no such curve, though single readings can be large or run the other way; tested in mouse RAW 264.7 cells; note: potency is the fitted concentration of half-maximal effect; % is set by controls: 0 for no effect and ±100 for the full control effect; nearly all actives have a fitted effect of over 55% in size
RORgamma inh: blocks mouse ROR gamma transcriptional activity; AID 2551; Potency, µM (highest dose often 53.6 µM), without a hit: at the top dose activity change, negative = inhibition, actives largely listed as inhibitors; Drosophila S2 Gal4-RORgamma UAS-luciferase reporter, 20 h; 5.4% of 310,000 active; P51450; note: potency is the fitted concentration of half-maximal effect; % is set by controls: 0 for no effect and ±100 for the full control effect; nearly all actives have a fitted effect of over 60% in size
Target sequence (P51450 whole entry, looked up, the tested form may be a part): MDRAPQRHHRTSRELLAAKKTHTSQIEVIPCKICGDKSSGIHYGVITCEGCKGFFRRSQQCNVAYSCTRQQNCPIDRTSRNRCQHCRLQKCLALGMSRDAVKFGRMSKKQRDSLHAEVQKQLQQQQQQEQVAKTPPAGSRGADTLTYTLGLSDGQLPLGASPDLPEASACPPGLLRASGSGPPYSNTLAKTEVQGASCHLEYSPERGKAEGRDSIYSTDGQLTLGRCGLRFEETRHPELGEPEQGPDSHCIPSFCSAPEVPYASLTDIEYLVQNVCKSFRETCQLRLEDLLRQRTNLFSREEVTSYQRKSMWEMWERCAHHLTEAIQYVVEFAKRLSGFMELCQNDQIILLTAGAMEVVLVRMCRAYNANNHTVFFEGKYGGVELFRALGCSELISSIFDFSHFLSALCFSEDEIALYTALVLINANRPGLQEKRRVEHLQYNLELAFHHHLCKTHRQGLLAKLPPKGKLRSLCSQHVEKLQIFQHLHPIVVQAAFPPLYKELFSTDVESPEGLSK
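Luciferase reporter read in Schneider cells carrying Gal4-RORγ (mouse) and UAS-Photinus luciferase; cells given compound 1 h before 700 uM copper sulfate induction, then incubated 20 h at ambient temperature.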
VP16 counter: inhibits Gal4-VP16 luciferase reporter, ROR gamma counter-screen | Drosophila S2 Gal4-VP16 UAS-luciferase, luminescence, 20 h | Potency, µM (doses to about 53.6 µM), without a hit: at the highest dose activity, negative = inhibition, usual class: inhibitors | 3.5% of 310,000 active | AID 2546;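 note: Gal4-VP16 expression switched on by copper sulfate through the metallothionein promoter; potency is the fitted concentration of half-maximal effect; % is set by controls: 0 for no effect and ±100 for the full control effect; nearly all actives have a fitted effect of over 50% in size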
TRPV1 agonist: activates the human vanilloid receptor TRPV1; Q8NER1; TRPV1-expressing cells, Fluo-8 calcium influx, agonist mode; activation, % at 8.33 µM; 0.19% of 320,000 active; AID 540275; in the data active = activation above about 80%; inconclusive = between about 30% and that limit; note: 0% is about no effect
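Fluo-8 calcium influx in TRPV1-expressing cells, kinetic read (ex 480/em 520 nm). Compound added and read 3 min for agonist activity, followed by capsaicin at EC20 final and 2 min further read for enhancement.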
Starred values were filed as active, the others as inactive; ? = inconclusive; . = not tested or not shown; [ ] = another dose, or the depositor's remark. Unless noted, calls come from the whole dose curve; as a rule, active = well fitted curve in the direction sought with a large enough effect; inconclusive = small, poorly fitted or top-dose-only effect, or another doubt; inactive = no such curve, though single readings can be large; an effect the other way counts as inactive or inconclusive.

SMILES | TRPV1 PAM | uPA generation | RORgamma inh | VP16 counter | TRPV1 agonist
Cc1cc(-c2nc(-c3ccncc3)no2)ccc1[N+](=O)[O-] | -7 | 8% | 0% | 21% | 16
COc1cc2c(cc1NC(=O)COC(=O)C(CCSC)NC(=O)c1ccccc1Cl)oc1ccccc12 (stereo unspecified) | 11 | 1% | 10µM* | ? | -1
COC1=C(Nc2ccccc2OC)C(=O)c2ccccc2C1=O | 9 | 4% | -12% | 0% | 0
COc1ccccc1-c1nnc(NC(=O)c2ccc(S(=O)(=O)N(C)CC3CCCO3)cc2)o1 (stereo unspecified) | 8 | ? | 0.71µM* | 1µM* | -2
CCC(=O)O[C@]1(C(=O)CCl)[C@@H](C)C[C@H]2[C@@H]3CCC4=CC(=O)C=C[C@]4(C)[C@@]3(F)[C@@H](O)C[C@@]21C | -4 | -38% | 11µM* | ? | 8
O=C(NCCCO)C(=O)c1c(-c2ccccc2)cc2ccccn12 | -3 | 1% | -8% | -8% | 0
COc1cc(/C=C2/C(=N)N3C=CSC3=NC2=O)ccc1OCCCOc1ccccc1C | -2 | -4% | 4.5µM* | 2.8µM* | -2
O=C(NN=C1CCCC1)c1ccccc1O | 18 | 1% | ? | ? | 19
O=S(=O)(CCNCc1ccco1)NC1CCCCC1 | . | 0% | . | . | .
NNc1nc(-c2ccccc2)c2ccccc2n1 | 4 | . | 7.9µM* | ? | 0
N/C(Cc1ccc(Cl)cc1)=N\OC(=O)c1ccccc1 | -2 | 1% | -22% | -22% | 5
O=C(CCCCCn1c(=S)[nH]c2ccc(N3CCOCC3)cc2c1=O)NCc1ccccc1 | -3 | 6% | -26% | ? | 0
CCc1nnc(N/N=C/c2c(C)[nH]c3ccccc23)n1N | 3 | 2% | ? | -7%[10 µM] | 3
COc1cc(OC)c(NC(=S)Nc2cccc(C)c2)cc1Cl | 26 | 0% | 10µM* | ? | 1
C=CCSc1nnc(NC(=O)CCN2C(=O)C3CC=CCC3C2=O)s1 (stereo unspecified) | -7 | 9% | . | . | 6
CC1CCCCC1NC(=S)NC(=O)c1sc2ccccc2c1Cl (stereo unspecified) | -1 | 3% | -9% | 6% | 6
CC(C)(C)OC(=O)C[C@H]1C/C=C\C[C@H](CC(=O)N[C@@H](CO)Cc2ccccc2)C(=O)N[C@H](C(C)(C)C)COC1=O | . | 5% | . | . | .
COc1ccc2c(n1)Sc1nc3ccccc3nc1N2 | 11 | 0% | ? | 28% | 110*
Cc1ccccc1-c1nc(-n2ccnc2)c2ccccc2n1 | . | . | 10µM* | 9% | .
Nc1nonc1-n1nnc(C(=O)N/N=C/c2ccccc2)c1CSc1ccccc1 | 13 | -2% | -45% | -2% | -6
O=c1c2cc(Br)ccc2nc(-c2cccc(C(F)(F)F)c2)n1O | -11 | -11% | 3.5µM* | 20µM* | 8
CC(C)CC(c1nnnn1Cc1cccs1)N1CCN(c2nc3ccccc3s2)CC1 (stereo unspecified) | -5 | 1% | 10µM* | 0% | 1
Cc1ccc(C(=O)N(Nc2nc3ccccc3s2)C(=O)c2ccc(C)cc2)cc1 | -19 | 10% | 8.9µM* | 11µM* | 19
CCCCn1c(NCCO)nc2ccccc21 | 16 | -8% | 27% | -3% | -1
N#Cc1c(NC(=O)CSc2ncn[nH]2)sc2c1CCCC2 | -3 | -7% | 0.32µM* | 0.11µM* | 5
SMILES | TRPV1 PAM | uPA generation | RORgamma inh | VP16 counter | TRPV1 agonist
CCOc1ccc2nc(N3CCCCCC3)sc2c1 | -2 | . | ? | -24% | 10
CCOC(=O)C(=Cc1cc(=O)c(OC)co1)C(=O)OCC | -2 | ? | 4.5µM* | 5µM* | 4
Cn1c(/C(C#N)=C/c2cccc(O)c2)nc2ccccc21 | 28 | -11% | -11% | -10% | -2
COc1cccc(/C=N/NC(=O)C(c2ccncc2)N2CCOCC2)c1 (stereo unspecified) | -4 | 2% | 5% | -2% | -3
CCc1nc2ccccc2n1Cc1ccccc1OC | 12 | 2% | 7.1µM* | ? | -4
CCOc1ccc(NC(=S)Nc2cc(-c3ccccc3)[nH]n2)cc1 | -1 | 1% | 1.8µM* | 3.5µM* | 3
O=C(Nc1nc2ccccc2s1)c1cnccn1 | -7 | -13% | 3.2µM* | 5µM* | 11
CCCCOC(=O)c1ccc(NC(=O)CN2C(=O)NC3(CCCCCC3)C2=O)cc1 | 4 | 8.9µM* | . | . | 9
